Measurements from article PMC7862700, “An all-to-all approach to the identification of sequence-specific readers for epigenetic DNA modifications on cytosine”.

Key:
Assay in all cases: DAPPL (digital affinity profiling via proximity ligation, sequencing); 10 mM Tris-HCl pH 7.5, 50 mM NaCl, 1 mM DTT, 4% glycerol, room temperature, 30 min; GST-TFs on glutathione beads, 16-mer random dsDNA library, 0.1% formaldehyde crosslink after washing; high values mean tight binding
Settings in all cases: protein: recombinant; tags: N-terminal GST; dsDNA, one strand shown
FLI1 = target: T1, FLI1 (Homo sapiens, UniProt Q01543 1-452)
T1 sequence: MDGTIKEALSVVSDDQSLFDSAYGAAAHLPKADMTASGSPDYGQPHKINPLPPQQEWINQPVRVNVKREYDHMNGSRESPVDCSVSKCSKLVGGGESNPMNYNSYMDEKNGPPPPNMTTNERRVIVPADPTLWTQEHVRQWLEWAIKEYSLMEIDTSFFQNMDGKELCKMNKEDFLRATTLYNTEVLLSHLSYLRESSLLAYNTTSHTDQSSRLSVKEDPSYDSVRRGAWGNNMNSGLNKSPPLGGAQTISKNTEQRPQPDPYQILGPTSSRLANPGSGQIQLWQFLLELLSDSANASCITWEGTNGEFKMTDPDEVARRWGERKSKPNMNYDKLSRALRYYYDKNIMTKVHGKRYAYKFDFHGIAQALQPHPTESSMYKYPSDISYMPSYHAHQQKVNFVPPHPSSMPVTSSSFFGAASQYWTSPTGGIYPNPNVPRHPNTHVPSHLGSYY
In short: (§1)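 Human transcription factors carrying a GST fusion were produced in yeast, bound to glutathione beads, tagged with DNA barcodes and pooled together with a tag-only sample. Each pool was held with 200 nmole of a random double-stranded 16-mer DNA library in Tris/NaCl/DTT/glycerol buffer for 30 min at room temperature, then washed, crosslinked in 0.1% formaldehyde, proximity-ligated with BsaI/T4 ligase (1 h, 37 °C), PCR-amplified and sequenced on an Illumina NextSeq500. Binding signal is the read frequency of each hexamer for a given factor divided by its frequency in the tag-only sample.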

ELK1 = target: T2, ELK1 (Homo sapiens, UniProt P19419 1-428)
T2 sequence: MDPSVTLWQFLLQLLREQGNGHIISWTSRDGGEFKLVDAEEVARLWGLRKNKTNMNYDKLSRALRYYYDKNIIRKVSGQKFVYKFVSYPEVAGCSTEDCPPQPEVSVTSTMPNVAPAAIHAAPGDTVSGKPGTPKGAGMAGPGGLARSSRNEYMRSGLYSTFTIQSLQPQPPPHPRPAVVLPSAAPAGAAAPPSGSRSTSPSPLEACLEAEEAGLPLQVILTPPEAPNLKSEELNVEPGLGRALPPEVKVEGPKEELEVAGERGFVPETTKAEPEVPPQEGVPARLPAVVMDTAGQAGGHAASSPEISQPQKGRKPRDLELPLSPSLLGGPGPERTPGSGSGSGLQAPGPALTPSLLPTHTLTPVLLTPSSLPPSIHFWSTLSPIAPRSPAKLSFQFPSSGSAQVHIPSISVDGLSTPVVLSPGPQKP
In short: as §1

ERG = target: T3, ERG (Homo sapiens, UniProt P11308 1-479)
T3 sequence: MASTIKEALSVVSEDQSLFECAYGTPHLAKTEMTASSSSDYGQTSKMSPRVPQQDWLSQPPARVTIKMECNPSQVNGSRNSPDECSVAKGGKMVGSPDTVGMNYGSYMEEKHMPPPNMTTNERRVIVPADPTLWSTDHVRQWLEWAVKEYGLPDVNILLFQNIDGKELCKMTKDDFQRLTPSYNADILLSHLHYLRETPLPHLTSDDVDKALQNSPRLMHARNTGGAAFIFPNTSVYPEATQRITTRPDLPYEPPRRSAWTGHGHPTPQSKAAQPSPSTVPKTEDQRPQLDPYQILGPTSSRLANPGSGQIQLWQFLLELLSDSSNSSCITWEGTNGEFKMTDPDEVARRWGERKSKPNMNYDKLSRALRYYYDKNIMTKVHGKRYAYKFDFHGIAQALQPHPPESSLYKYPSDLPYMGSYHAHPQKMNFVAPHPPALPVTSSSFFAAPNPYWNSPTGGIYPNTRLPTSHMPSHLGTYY
In short: as §1

ELF1 = ELF1 (Homo sapiens, UniProt P32519 1-619)
In short: as §1

EHF = target: T4, EHF (Homo sapiens, UniProt Q9NZC4 1-300)
T4 sequence: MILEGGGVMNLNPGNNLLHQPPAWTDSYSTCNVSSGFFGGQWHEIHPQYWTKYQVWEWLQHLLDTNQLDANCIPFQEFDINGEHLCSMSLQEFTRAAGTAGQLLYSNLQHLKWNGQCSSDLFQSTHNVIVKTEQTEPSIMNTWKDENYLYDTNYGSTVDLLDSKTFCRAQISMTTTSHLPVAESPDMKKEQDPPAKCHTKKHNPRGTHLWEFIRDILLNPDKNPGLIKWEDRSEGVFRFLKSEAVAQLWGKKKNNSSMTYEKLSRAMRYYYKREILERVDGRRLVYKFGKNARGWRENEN
In short: as §1

SPIB = SPIB (Homo sapiens, UniProt Q01892 1-262)
In short: as §1

ELK3 = target: T5, ELK3 (Homo sapiens, UniProt P41970 1-407)
T5 sequence: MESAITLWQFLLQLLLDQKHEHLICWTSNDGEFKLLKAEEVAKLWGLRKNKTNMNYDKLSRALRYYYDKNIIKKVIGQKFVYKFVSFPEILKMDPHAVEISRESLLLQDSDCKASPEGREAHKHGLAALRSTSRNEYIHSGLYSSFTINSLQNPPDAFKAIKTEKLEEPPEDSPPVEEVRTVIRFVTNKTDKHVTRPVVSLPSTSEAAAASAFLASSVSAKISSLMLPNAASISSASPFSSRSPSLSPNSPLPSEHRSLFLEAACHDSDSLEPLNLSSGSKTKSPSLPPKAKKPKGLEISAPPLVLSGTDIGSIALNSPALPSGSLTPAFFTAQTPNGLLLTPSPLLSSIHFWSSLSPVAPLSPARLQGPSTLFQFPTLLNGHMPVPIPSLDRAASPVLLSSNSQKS
In short: as §1

FEV = target: T6, FEV (Homo sapiens, UniProt Q99581 1-238)
T6 sequence: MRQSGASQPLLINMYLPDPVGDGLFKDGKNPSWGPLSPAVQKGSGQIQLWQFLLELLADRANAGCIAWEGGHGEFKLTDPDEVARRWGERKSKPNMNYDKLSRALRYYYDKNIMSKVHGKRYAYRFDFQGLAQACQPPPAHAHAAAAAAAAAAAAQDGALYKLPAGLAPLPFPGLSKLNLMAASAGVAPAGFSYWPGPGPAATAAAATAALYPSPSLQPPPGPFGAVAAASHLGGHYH
In short: as §1

ETV5 = ETV5 (Homo sapiens, UniProt P41161 1-510)
In short: as §1

SPIC = target: T7, SPIC (Homo sapiens, UniProt Q8N5J4 1-248)
T7 sequence: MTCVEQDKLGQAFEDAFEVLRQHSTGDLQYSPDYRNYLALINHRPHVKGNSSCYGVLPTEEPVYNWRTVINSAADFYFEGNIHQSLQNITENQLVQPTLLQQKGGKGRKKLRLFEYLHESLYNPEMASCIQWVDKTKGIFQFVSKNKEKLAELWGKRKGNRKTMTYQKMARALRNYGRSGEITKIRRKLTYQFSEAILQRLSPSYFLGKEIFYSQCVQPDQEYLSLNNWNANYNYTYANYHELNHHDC
In short: as §1

ELF4 = ELF4 (Homo sapiens, UniProt Q99607 1-663)
In short: as §1

ETV1 = ETV1 (Homo sapiens, UniProt P50549 1-477)
In short: as §1

ETS2 = target: T8, ETS2 (Homo sapiens, UniProt P15036 1-469)
T8 sequence: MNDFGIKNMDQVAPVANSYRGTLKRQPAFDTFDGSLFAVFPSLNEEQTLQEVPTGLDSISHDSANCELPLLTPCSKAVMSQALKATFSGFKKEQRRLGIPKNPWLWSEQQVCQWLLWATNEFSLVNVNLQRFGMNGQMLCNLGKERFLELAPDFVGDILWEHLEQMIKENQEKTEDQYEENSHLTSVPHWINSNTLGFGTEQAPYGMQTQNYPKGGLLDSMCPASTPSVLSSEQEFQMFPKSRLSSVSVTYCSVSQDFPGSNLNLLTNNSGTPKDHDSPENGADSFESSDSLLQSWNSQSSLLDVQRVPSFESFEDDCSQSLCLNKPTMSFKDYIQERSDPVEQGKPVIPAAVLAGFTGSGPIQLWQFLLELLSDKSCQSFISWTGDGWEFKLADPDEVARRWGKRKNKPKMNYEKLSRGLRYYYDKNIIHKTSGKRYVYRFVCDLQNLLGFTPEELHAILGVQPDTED
In short: as §1

SPDEF = target: T9, SPDEF (Homo sapiens, UniProt O95238 1-335)
T9 sequence: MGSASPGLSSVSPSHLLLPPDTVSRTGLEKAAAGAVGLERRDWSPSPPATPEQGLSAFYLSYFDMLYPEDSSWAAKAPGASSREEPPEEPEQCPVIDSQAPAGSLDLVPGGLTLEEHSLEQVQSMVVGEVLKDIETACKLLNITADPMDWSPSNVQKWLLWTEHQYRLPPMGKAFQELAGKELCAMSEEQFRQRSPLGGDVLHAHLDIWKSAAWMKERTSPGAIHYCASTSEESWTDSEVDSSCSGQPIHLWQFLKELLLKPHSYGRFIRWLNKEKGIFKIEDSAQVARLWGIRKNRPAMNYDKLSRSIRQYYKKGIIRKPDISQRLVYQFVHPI
In short: as §1

ETV3 = target: T10, ETV3 (Homo sapiens, UniProt P41162-2 1-143)
T10 sequence: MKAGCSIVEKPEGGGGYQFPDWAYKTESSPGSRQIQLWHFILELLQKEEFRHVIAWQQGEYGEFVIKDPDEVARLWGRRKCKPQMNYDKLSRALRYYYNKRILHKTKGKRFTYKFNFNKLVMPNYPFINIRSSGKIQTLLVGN
In short: as §1

ETV6 = ETV6 (Homo sapiens, UniProt P41212 1-452)
In short: as §1

Chain of SPIB (Q01892 whole entry): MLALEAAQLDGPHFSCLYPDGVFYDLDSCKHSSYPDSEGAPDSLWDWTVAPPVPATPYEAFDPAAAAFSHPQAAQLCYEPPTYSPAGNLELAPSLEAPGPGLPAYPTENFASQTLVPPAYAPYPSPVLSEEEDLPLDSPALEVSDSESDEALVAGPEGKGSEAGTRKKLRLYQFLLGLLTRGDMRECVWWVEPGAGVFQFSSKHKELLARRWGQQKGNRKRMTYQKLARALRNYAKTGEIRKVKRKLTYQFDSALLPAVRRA
Chain of ETV1 (P50549 whole entry): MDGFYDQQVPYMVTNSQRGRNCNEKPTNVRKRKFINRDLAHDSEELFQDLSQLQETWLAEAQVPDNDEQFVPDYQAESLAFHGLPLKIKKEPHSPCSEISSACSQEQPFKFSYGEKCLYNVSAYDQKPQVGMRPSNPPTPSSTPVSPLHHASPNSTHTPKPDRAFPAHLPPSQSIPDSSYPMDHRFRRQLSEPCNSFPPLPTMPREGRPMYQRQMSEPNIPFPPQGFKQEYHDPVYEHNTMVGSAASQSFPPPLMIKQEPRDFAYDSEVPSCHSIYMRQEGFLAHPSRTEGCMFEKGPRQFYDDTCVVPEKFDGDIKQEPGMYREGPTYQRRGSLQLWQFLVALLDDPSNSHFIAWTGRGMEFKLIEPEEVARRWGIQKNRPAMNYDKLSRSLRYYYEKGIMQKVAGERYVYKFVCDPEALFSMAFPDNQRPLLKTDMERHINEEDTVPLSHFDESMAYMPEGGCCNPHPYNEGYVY
Chain of ETV6 (P41212 whole entry): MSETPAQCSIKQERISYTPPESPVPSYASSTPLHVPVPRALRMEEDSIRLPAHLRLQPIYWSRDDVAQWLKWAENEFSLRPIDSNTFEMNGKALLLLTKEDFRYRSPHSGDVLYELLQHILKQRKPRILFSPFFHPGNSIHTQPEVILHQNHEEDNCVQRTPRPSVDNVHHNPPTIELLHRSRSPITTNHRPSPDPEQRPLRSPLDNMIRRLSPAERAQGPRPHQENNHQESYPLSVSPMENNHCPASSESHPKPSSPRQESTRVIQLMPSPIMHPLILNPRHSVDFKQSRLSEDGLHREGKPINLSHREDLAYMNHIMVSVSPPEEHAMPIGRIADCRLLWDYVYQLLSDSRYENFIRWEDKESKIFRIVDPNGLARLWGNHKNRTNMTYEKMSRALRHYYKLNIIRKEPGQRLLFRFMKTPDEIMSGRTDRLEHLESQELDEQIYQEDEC
Chain of ELF1 (P32519 whole entry): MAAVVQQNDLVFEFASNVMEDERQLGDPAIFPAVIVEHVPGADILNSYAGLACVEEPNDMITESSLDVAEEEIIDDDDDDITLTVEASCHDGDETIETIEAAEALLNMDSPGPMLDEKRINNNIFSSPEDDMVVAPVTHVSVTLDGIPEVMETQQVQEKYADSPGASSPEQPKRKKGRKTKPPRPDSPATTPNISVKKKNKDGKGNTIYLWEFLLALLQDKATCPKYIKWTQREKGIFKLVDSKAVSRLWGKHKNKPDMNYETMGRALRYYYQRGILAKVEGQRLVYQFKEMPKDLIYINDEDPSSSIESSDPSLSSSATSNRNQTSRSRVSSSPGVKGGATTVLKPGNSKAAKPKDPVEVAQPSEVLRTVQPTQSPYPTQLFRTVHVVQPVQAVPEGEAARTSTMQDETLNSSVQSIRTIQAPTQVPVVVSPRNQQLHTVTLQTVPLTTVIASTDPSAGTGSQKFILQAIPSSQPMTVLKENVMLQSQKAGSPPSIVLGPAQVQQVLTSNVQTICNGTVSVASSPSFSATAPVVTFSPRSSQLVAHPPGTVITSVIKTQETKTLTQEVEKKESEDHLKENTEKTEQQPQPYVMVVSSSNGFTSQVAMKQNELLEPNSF
Chain of ETV5 (P41161 whole entry): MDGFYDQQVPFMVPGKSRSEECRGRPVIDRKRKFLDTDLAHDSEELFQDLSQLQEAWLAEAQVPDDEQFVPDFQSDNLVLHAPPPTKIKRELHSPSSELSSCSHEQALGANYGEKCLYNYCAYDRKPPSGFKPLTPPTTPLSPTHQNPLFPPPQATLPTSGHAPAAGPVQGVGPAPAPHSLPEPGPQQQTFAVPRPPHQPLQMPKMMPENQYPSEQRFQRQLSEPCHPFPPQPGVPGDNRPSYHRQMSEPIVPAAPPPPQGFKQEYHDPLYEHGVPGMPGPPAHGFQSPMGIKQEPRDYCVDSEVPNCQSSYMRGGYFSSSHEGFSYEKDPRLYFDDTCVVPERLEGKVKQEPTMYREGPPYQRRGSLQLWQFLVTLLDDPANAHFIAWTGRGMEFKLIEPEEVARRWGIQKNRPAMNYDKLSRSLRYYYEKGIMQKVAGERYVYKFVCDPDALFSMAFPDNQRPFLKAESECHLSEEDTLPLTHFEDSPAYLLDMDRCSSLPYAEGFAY
Chain of ELF4 (Q99607 whole entry): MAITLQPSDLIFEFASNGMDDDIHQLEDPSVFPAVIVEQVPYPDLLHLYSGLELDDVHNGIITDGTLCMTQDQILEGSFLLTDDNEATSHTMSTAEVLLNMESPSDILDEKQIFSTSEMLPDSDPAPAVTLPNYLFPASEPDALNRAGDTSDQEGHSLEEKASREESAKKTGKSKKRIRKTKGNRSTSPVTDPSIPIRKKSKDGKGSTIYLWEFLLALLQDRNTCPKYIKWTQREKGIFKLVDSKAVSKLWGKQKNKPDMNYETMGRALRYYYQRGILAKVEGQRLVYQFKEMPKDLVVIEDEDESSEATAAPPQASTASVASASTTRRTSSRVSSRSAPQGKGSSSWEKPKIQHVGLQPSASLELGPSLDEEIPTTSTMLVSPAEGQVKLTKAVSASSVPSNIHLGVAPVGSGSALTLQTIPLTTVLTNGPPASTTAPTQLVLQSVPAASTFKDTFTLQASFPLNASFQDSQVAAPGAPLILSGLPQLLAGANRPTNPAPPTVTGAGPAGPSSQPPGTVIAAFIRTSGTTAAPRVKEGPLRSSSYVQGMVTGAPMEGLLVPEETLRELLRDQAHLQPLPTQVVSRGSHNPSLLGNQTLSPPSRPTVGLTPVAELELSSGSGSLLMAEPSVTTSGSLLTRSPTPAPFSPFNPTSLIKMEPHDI

With TGCCGG the binding signal (FLI1) was 1.11 fold enrichment (6-mer frequency, TF over GST control), the binding signal (ELK1) was 1.09 fold enrichment (6-mer frequency, TF over GST control) and the binding signal (ERG) was 1.13 fold enrichment (6-mer frequency, TF over GST control). The binding signal (ELF1) was 1.02 fold enrichment (6-mer frequency, TF over GST control), the binding signal (EHF) was 1.03 fold enrichment (6-mer frequency, TF over GST control) and the binding signal (SPIB) was 1.02 fold enrichment (6-mer frequency, TF over GST control). For the same sequence, the binding signal (ELK3) was 1.02 fold enrichment (6-mer frequency, TF over GST control), the binding signal (FEV) was 1.26 fold enrichment (6-mer frequency, TF over GST control) and the binding signal (ETV5) was 1.04 fold enrichment (6-mer frequency, TF over GST control). The binding signal (SPIC) was 1.09 fold enrichment (6-mer frequency, TF over GST control), the binding signal (ELF4) was 1.04 fold enrichment (6-mer frequency, TF over GST control) and the binding signal (ETV1) was 1.11 fold enrichment (6-mer frequency, TF over GST control). For the same sequence, the binding signal (ETS2) was 1 fold enrichment (6-mer frequency, TF over GST control), the binding signal (SPDEF) was 1.21 fold enrichment (6-mer frequency, TF over GST control) and the binding signal (ETV3) was 1.21 fold enrichment (6-mer frequency, TF over GST control). For the same sequence, the binding signal (ETV6) was 1.13 fold enrichment (6-mer frequency, TF over GST control).
